# Screening data from PubChem.
# BAZ2B block: BAZ2B (human) inhibition; AlphaScreen BAZ2B-H3K14Ac peptide displacement; Potency, µM (highest dose often 114 µM), without a hit: at the highest dose activity change, negative = inhibition, actives largely listed as inhibitors; hit rate 4.4% among 360,000; AID 504333; note: % is set by controls: 0 for no effect and ±100 for the full control effect; nearly all actives have a fitted effect of over 60% in size
#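 Inhibition is scored as reduced AlphaScreen emission. The BAZ2B/b-H3(5-23)K14Ac complex (50 nM each) in PBS pH 7.4, 0.01% Tween-20 meets compound (up to 110 uM) for 30 min at RT before bead addition.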
# JMJD2A Tudor inh: inhibitors of human JMJD2A Tudor domain; AID 504339; hit rate 4.4% among 390,000; AlphaScreen JMJD2A-Tudor / H3K4me3 peptide binding; Potency, µM (top dose mostly 114 µM), inactives show top-dose activity change, negative = inhibition, usual class: inhibitors; note: % is set by controls: 0 for no effect and ±100 for the full control effect; nearly all actives have a fitted effect of over 50% in size
# HP1b binding inh: blocks HP1-beta chromodomain binding to methylated histone tails; AlphaScreen HP1-beta / biotin-H3K9me3 peptide binding; AID 540317; P83916; Potency, µM (series often up to 114 µM), inactives show at the highest dose activity change, negative = inhibition, most hits filed as inhibitors; hit rate 0.56% among 390,000; note: nearly all actives have a fitted effect of over 70% in size
# Target sequence (P83916 whole entry, looked up): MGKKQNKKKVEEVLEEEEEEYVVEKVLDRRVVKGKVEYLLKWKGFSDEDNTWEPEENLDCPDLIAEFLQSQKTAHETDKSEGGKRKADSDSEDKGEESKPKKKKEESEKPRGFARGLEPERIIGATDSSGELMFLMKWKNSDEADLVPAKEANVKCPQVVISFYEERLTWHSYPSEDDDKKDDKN
#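 Compound inhibition of the preformed complex between 50 nM HP1-beta and 50 nM biotinylated H3K9me3 peptide was read by AlphaScreen. Buffer was PBS pH 7.4 with 0.01% Tween-20. Incubations ran 30 min at room temperature, with 10 ug/mL donor/acceptor beads.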
# G9a block: G9a (human) methyltransferase inhibition; Q96KQ7; G9a H3K9 monomethylation, AlphaScreen, 2 h; Potency, µM (highest dose often 102 µM), without a hit: top-dose activity, negative = inhibition, usual class: inhibitors; hit rate 8.8% among 350,000; AID 504332; note: % is set by controls: 0 for no effect and ±100 for the full control effect; nearly all actives have a fitted effect of over 75% in size
# Target sequence (Q96KQ7 913-1193 limits assumed): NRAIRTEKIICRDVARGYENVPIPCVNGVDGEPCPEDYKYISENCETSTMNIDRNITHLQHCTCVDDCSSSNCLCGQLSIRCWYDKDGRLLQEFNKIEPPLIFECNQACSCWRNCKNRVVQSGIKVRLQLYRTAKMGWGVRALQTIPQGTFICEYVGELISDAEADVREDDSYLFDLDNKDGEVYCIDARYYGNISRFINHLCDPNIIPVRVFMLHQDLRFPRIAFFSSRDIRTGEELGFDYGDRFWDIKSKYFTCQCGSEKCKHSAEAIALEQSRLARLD
#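 Signal arises when biotinylated H3K9 peptide, once monomethylated, bridges streptavidin donor and antibody-captured acceptor beads. Enzyme at 20 nM was preincubated 15 min with test compounds; peptide 500 nM and SAM 20 uM then reacted for 2 h.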
# L3MBTL1 block: L3MBTL1 (human) inhibition. Potency, µM (top dose mostly 57.1 µM), for inactives: at the highest dose activity, negative = inhibition, usual class: inhibitors. AlphaScreen L3MBTL1–H3K9me1 peptide binding. Q9Y468. hit rate 0.66% among 230,000; note: % is set by controls: 0 for no effect and ±100 for the full control effect; nearly all actives have a fitted effect of over 60% in size
#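 L3MBTL1 (50 nM) pre-complexed 30 min with biotinylated H3(1-15)K9me1 peptide (75 nM), then compounds added for 30 min at room temperature; AlphaScreen streptavidin donor/nickel chelate acceptor beads (10 ug/mL final) read after 30 min dark incubation.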
# * marks the source's active call; other numbers are inactive results; u = inconclusive; x = not tested or not shown; [ ] = another dose, or the depositor's remark. Rows were chosen to be rich in hits. Some 11% of all compounds tested hit in one or more screens of this group. Calls come from the whole dose curve; as a rule, active = well fitted inhibition curve with a large enough effect; inconclusive = small, poorly fitted or top-dose-only effect; inactive = no such curve, though single readings can be large or run the other way. Potency is the fitted concentration of half-maximal effect.
SMILES,BAZ2B block,JMJD2A Tudor inh,HP1b binding inh,G9a block,L3MBTL1 block
CCOc1ccccc1-n1nnnc1SCC(=O)NC(=O)Cc1ccccc1,0%,-29%,20%,10µM*,9%
CCCCn1c(N)c(N(CCC(C)C)C(=O)C2CC(=O)N(Cc3ccc(C)cc3)C2)c(=O)[nH]c1=O (stereo not drawn),21%,0%,19%,u,0%
O=C(CN1CCSCC1)N/N=C/c1cccc(Cl)c1,50µM*,u,60%,3.2µM*,2%
COC(=O)/C=C1\N/C(=N\c2nc(C)cc(C)n2)N(c2ccc(C)c(C)c2)C1=O,-30%,28µM*,30%,u,9%
CC(=O)NC1=C(N(C)C2CCS(=O)(=O)C2)C(=O)c2ccccc2C1=O (stereo not drawn),-24%,-3%,10%,7.9µM*,-18%
COc1ccc(-c2csc(NC(=O)CSc3nc(C)nc4sc(C(=O)O)c(C)c34)n2)cc1,50µM*,22µM*,22µM*,x,4%
CC(C)CN(C(=O)COC(=O)CCC(=O)c1ccc(F)cc1)c1c(N)n(Cc2ccccc2)c(=O)[nH]c1=O,9%,-9%,35%,9%[0.501 µM],5%
Cc1ccc(C)c(CN2C(=O)COc3ccc(C(=O)c4ccccc4C(=O)O)cc32)c1,-24%,-17%,30%,7%,-1%
O=C1SCCC1NS(=O)(=O)c1ccccc1[N+](=O)[O-] (stereo not drawn),-16%,-14%,12%,45µM*,7%
COc1ccc(C(=O)CCNc2ccc3c(c2)OCCO3)cc1,-27%,-19%,-5%,3.2µM*,-5%
CCCCCSc1nc2c(cnn2-c2ccc(F)cc2)c(=O)[nH]1,-12%,22µM*,15%,22%,x
Clc1ccc(Nc2nc(NCc3ccco3)nc3nccnc23)cc1,x,-19%,21%,x,x
Cc1c(OCC(=O)NC(Cc2ccc(Cl)cc2)C(=O)O)ccc2c3c(c(=O)oc12)CCC3 (stereo not drawn),-2%[57.1 µM],-14%,33%,u,-2%
O=C(NC(=S)N(Cc1ccccc1)Cc1ccccc1)C1CCCCC1,29%,-16%,75%,-20%,46%
Cc1ccccc1OC(=O)n1c(=S)oc2cc(Cl)ccc21,12%,35µM*,-3%,1.1µM*,x
CCCOc1ccc(C(=O)CCCC(=O)c2ccc(OCCC)cc2)cc1,44%,12%,48%,x,42%
Cc1cccc(N2CCN(S(=O)(=O)c3cccc4nonc34)CC2)c1C,u,u,-18%,20µM*,u
CCOC(=O)c1c(-c2ccc(-c3ccccc3)cc2)csc1NC(=O)CNCCN(C)C,u,35µM*,-14%[57 µM],50µM*,x
Cc1ccc(C)c(NC(=O)CCC(=O)N2CCOc3ccccc32)c1,-6%,-18%,16%,-3%,-4%
O=C(CN1C(=O)c2cccc3cccc1c23)Nc1cccc(F)c1,-4%,-18%,29%,-5%[59 µM],x
CNC(=O)c1cc2cc(OC)ccc2oc1=O,1%,-13%,13%,13%,x
Nc1c(/C=C2/C=CC(=O)C(O)=C2)c(=O)nc2sc(CC(=O)N3CCCCC3)nn12,10µM*,u,53%,10µM*,x
c1ccc(CNc2ncncc2-c2ccoc2)cc1,x,x,x,4%[0.501 µM],x
Cc1cc(/C=c2\sc3nc4ccccc4n3c2=O)c(C)n1-c1ccc(C(=O)O)cc1,u,-23%,-17%,25µM*,-9%
Cc1ccc(NS(=O)(=O)c2cc3c(cc2Cl)CCC(=O)N3)cc1Cl,x,5%,x,x,x
SMILES,BAZ2B block,JMJD2A Tudor inh,HP1b binding inh,G9a block,L3MBTL1 block
COc1ccc(-n2c(=O)c3sc4ccccc4c3n(C)c2=O)cc1,-2%,-15%,29%,u,x
N=c1c2c(ncn1Cc1ccco1)Oc1c(ccc3ccccc13)C2c1ccccc1 (stereo not drawn),50µM*,u,u,-1%[2.33 µM],-3%
Cc1ccc(C)c(N2CCN(C(=O)CCS(=O)(=O)c3cc(Br)cc4c3N(C(=O)C3CC3)CC4)CC2)c1,-14%,-27%,8%,-8%[59 µM],x
NC(=O)/C=C\C(=O)Nc1cccc(C(F)(F)F)c1,-8%,-12%,16%,10µM*,-3%
Cc1c(NC(=O)CN2CCN(c3ccc(O)cc3)CC2)c(=O)n(-c2ccccc2)n1C,x,28µM*,u,6.3µM*,-6%
CCCOC(=O)c1ccc(NC(=O)C2C3C=CC(O3)C2C(=O)O)cc1 (stereo not drawn),-28%,-18%,52%,14µM*,3%
Cc1noc(C)c1C(=O)N1CCC2(CCCN(C(=O)Nc3cccc(F)c3)C2)CC1,x,x,x,1%[12.7 µM],x
COc1cc(/C=N\NC(=O)CNC(=O)C2COc3ccccc3O2)ccc1O (stereo not drawn),-5%,-11%,14%,15%[59 µM],-1%
O=C(Nc1ccc(S(=O)(=O)Nc2ncccn2)cc1)c1cccc(Cl)c1,1%,1%,42%,4%[59 µM],x
CCCc1cc(=O)n2[nH]c(-c3cc(OC)c(OC)c(OC)c3)nc2n1,8%,7%,52%,45µM*,-2%
O=C(COC(=O)CCNS(=O)(=O)c1ccccc1)NC(=O)c1ccccc1,15%,-12%,16%,-10%[2.33 µM],5%
CN1CCS/C1=C\C=C1/SC(=S)N(CC(=O)O)C1=O,u,-29%,18%,40µM*,-11%
O=C(N/N=C/c1ccc(N2CCOCC2)cc1)c1ccccc1OCCOc1ccccc1,9%,-35%[11.4 µM],10%,8%,x
CS(=O)(=O)c1nc(-c2ccco2)cc(C(F)(F)F)n1,-1%,x,x,32µM*,-2%
CCCOc1ccc(NC(=O)c2cc3cc(C)ccc3[nH]2)cc1,1%,-3%,14%,x,2%
O=C(CSc1ccc(-c2ccccn2)nn1)NC1CCCC1,3.2µM*,3.2µM*,15%,-24%,x
COc1ccc([C@]23Cc4ccccc4C(O2)c2c(cc(C)n(Cc4ccccc4)c2=O)O3)cc1,u,x,x,9%[2.33 µM],x
COc1ccc(S(=O)(=O)N2CCCOC2CNC(=O)C(=O)NCc2ccccn2)cc1 (stereo not drawn),-3%,-23%,22%,-12%,x
Clc1ccc(Cc2ccccn2)cc1,21%,3%,49%,-14%[0.501 µM],4%
COCCCNC(=O)c1cccs1,12%,1%,74%,7%,x
CCS(=O)(=O)C1=NSC2=NC(=O)/C(=C\c3ccc(OC(=O)c4ccco4)cc3)C(=N)N21,u,-19%,8%,45µM*,x
CC1CCCCN1S(=O)(=O)c1cc2c3c(c1)CC(=O)N3CCC2 (stereo not drawn),-1%,0%,23%,0%[59 µM],x
